# Experimental data published in PMC6919601, “Identification of Plasmodium dipeptidyl aminopeptidase allosteric inhibitors by high throughput screening” (PLoS ONE, 2019).
# Among all 110,000 compounds or so, about 230 (0.21%) showed an effect of 50% or more. Shown is part of a subset that was picked to be rich in strong results.
# Target: DPAP1 (Plasmodium falciparum, UniProt Q8IIJ9)
# Assay: primary screen, percent inhibition; read by cleavage of a fluorogenic dipeptide substrate; higher = more effect of the substance
# Design: species or system P. falciparum D10 trophozoite lysates; single well
# 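Further: 30 min substrate incubation versus DMSO and 10 µM JCP410 controls.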
# DPAP1, sequence (Q8IIJ9 whole entry, looked up): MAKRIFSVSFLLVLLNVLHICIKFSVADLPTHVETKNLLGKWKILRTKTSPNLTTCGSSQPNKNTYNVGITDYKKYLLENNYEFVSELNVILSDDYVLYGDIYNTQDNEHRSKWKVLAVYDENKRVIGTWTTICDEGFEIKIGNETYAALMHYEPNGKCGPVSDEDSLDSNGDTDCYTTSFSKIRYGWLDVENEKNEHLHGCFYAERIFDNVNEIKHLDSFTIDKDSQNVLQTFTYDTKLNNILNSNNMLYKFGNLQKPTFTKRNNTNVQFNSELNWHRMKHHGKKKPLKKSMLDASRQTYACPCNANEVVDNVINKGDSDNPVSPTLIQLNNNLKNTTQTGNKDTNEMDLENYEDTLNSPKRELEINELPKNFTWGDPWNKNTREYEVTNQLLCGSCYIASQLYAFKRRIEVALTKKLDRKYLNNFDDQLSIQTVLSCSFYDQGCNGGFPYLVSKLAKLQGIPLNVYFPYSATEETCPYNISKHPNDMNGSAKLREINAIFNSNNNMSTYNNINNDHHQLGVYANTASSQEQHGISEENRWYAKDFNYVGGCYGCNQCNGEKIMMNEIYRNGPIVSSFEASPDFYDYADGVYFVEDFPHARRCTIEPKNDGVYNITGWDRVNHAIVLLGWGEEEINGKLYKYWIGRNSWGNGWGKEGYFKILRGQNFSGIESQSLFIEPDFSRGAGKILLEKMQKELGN
row,Structure (SMILES),% Inhibition @ 10 uM
1,Cc1cc(C)n(CC(O)Cn2c3ccccc3c3ccccc32)c(=O)n1 (centres unmarked),80.2%
2,Cc1ccc2oc(=O)c3cc(C(=O)N4CCC(C)CC4)sc3c2c1,0.809%
3,Cc1ccc(NC(=O)CN2C(=O)S/C(=C\c3ccccc3O)C2=O)cc1,50.5%
4,Cc1nn2c3ccccc3nc2c2ccccc12,5.3%
5,CCC1CCC(NCCN(C)C)CC1 (centres unmarked),-3.42%
6,O=C(c1cccnc1)c1conc1C(=O)c1ccc(Br)cc1,91.9%
7,CN1CSC2=C(C#N)C(c3cccc(OCc4ccccc4)c3)CC(=O)N2C1 (centres unmarked),71.1%
8,O=C(CN1CCOCC1)c1c[nH]c2ccccc12,7.5%
9,CCCCCCc1c(O)nc(S)nc1O,22.8%
10,CCCNC(=O)Cn1nc(C)n2c(cc3cc(OC)ccc32)c1=O,4.84%
11,CCOC(=O)c1c(CC(C)C)csc1NC(=O)c1ccc(C)cc1,-5.9%
12,COc1ccc(-c2ccc(C(=O)N3CCOCC3)cc2)cc1,85.3%
13,COc1ccc2nc3sc(C(=O)N4CCC5(CC4)OCCO5)cc3cc2c1,-4.16%
14,CCc1c(C#N)c(S)nc2c1CCC2,88.7%
15,CCOc1ccc(C2C(C#N)=C(N)SC(N)=C2C#N)cc1OC,57.7%
16,CCCCSCCCNC(=O)C1CCC(CNS(=O)(=O)c2ccc(C)cc2)CC1 (centres unmarked),5.47%
17,CC(=O)N/C(=C\c1ccccc1)C(=O)Nc1ccc(Cl)cc1,-6.99%
18,COc1ccc(/C=C(\C#N)C(N)=S)cc1,-2.51%
19,CCN(CC)C(=O)Cn1cc(S(=O)(=O)Cc2cc(C)ccc2C)c2ccccc21,0.292%
20,CC1CCN(S(=O)(=O)c2ccc(NC(=O)C(C)(C)C)cc2)CC1,-6.17%
21,N#Cc1c(-c2ccc(F)cc2)cc(C2CC2)nc1S,4.63%
22,C=C(C)Cn1c(=S)[nH]c2sc3c(c2c1=O)CCCC3,57.3%

row,Structure (SMILES),% Inhibition @ 10 uM
1,CCCCc1nc(N)c(C#N)c(-c2ccccc2)c1CCC,97.8%
2,Cn1nc(C(=O)NCc2ccco2)c2c1-c1ccccc1SC2,30.8%
3,CCOc1ccc(C(=O)CCNCCC(=O)O)cc1,44.5%
4,CCSC1=NSC2=NC(=O)/C(=C\c3c(C)[nH]c4ccccc34)C(=N)N12,4.79%
5,COc1ccc(/C=N/n2c(S)nnc2C(F)(F)F)cc1O,-3.04%
6,O=C(CC1SC(=O)N(Cc2cccc3ccccc23)C1=O)Nc1nccs1 (centres unmarked),-2.82%
7,COC(=O)c1ccc(Oc2nc(C)cc(N)n2)cc1,-2.87%
8,COc1cc(CN2CCN(c3cccc(C)c3C)CC2)cc(OC)c1,55.4%
9,COc1ccc2nc3sc(C(=O)NCCCN4CC(C)CC(C)C4)cc3cc2c1 (centres unmarked),-2.44%
10,Cc1cccc(NC(=O)COc2ccc(C)cc2C)c1,-2.32%
11,CCOC(=O)c1cc2c(=O)n3ccccc3nc2n(CCOC)/c1=N\C(=O)C(C)(C)C,-2.04%
12,Cc1nnc(SCc2ccc(F)cc2)nc1O,3.62%
13,O=C1NC(=O)/C(=C\c2ccc(-c3ccc(Cl)c(C(=O)O)c3)o2)S1,8.24%
14,CCOC(=O)C1=C(CN2CCN(C(=O)OCC)CC2)NC(=O)NC1c1cccc(OC)c1OC (centres unmarked),2.12%
15,CCCn1c(=N)c(S(=O)(=O)c2ccc(C)cc2)cc2c(=O)n3ccccc3nc21,3.99%
16,N#CC1=C(N)SC(N)=C(C#N)C1c1ccccc1,70.9%
17,COc1ccc2cc3cc(C(=O)NCCCN4CCN(C)CC4)sc3nc2c1,1.22%
18,O=C(O)c1cc2n(n1)C(C(F)(F)F)CC(c1ccccc1)N2 (centres unmarked),-1.32%
19,COc1ccc2c(c1)cc1c(=O)n(CC(=O)NCc3cccc(OC)c3OC)nc(C)n12,99.1%
20,COc1cc(CN2CCN(c3ccccc3C)CC2)cc(OC)c1,1.9%
21,COCCNC(=O)C1CCCN(S(=O)(=O)N(C)C2CCCCC2)C1 (centres unmarked),-2.86%
22,CC(=O)Nc1ccc(NC(=O)CN(c2cccc(F)c2)S(C)(=O)=O)cc1,8.06%

row,Structure (SMILES),% Inhibition @ 10 uM
1,COC(=O)/C(C#N)=C/c1ccc(C)o1,-0.256%
2,CCOc1c(/C=C2/S/C(=N\c3ccccc3)N(C)C2=O)cccc1OC,1.57%
3,N=C(Cc1cccc2ccccc12)NOC(=O)c1cccs1,3.66%
4,Nc1c(C(=O)Nc2ccccn2)sc2nc(-c3cccs3)cc(C(F)(F)F)c12,-5.07%
5,Cc1cccc(C)c1-n1c(C)cc(/C=C2\NC(=O)NC2=O)c1C,4.83%
6,COc1ccc(-c2noc(CCC(=O)NCc3cc(OC)ccc3OC)n2)cc1,0.675%
7,CC1(C)Cc2c(c(S)sc(=N)c2C#N)CO1,8.27%
8,CCOC(=O)/C=C(\C)N1N=C2c3ccc(OC)cc3CCC2C1c1ccc(F)cc1 (centres unmarked),-1.77%
9,CCN1CCN(C(=O)C2CC(c3ccc(OC)cc3)=NO2)CC1 (centres unmarked),1.62%
10,COc1ccc(C2=N/C(=C\c3cccs3)C(=O)O2)cc1,11.6%
11,CCn1cc2c(n1)-c1c(oc(C(=O)NCc3cccc(Br)c3)c1C)CC2,13.8%
12,COc1ccc2c(CNCc3ccccc3C)c(C(=O)O)n(Cc3ccc(F)cc3)c2c1,-4.16%
13,CN(C1CCCCC1)S(=O)(=O)c1ccc(C(=O)Nc2nc(-c3ccccn3)cs2)cc1,-1.4%
14,CC(C)CNCC(=O)Nc1sc2c(c1C(=O)Nc1ccc(Br)cc1)CCC2,-6.07%
15,Cn1nc(C(=O)NCCc2ccccc2)c2c1-c1ccccc1SC2,-0.495%
16,CC(C)C[C@H](NC(=O)OCc1ccccc1)C(=O)NCC(=O)CN(Cc1ccco1)C(=O)OC(C)(C)C,-7.36%
17,CC(C)c1ccc(/C=C2/NC(=O)NC2=O)cc1,-1.25%
18,Cc1ccc(S(=O)(=O)c2cc3c(=O)n4ccccc4nc3n(CCO)c2=N)cc1,-4.59%
19,CC(C)(C)n1ncc2c(=O)n(Cc3c(F)cccc3Cl)cnc21,-1.75%
20,Cc1cc(=O)n2nc(N(C)CC(=O)NCc3ccc4c(c3)OCO4)sc2n1,3%
21,COc1ccc(C2CC(=O)N3CN(C(C)c4ccccc4)CSC3=C2C#N)cc1OC (centres unmarked),28%
22,CC(=O)c1c(C)nc(S)c(C#N)c1-c1ccccc1,39.2%

row,Structure (SMILES),% Inhibition @ 10 uM
1,Cn1nc(C(=O)NCc2cccnc2)c2c1-c1ccccc1SC2,36.1%
2,Cn1c(=O)c2nc(-c3ccccc3)c(-c3ccccc3)nc2n(C)c1=O,4.03%
3,COc1ccc2nc3sc(C(=O)N4CCN(C)CC4)cc3cc2c1,-5.06%
4,COc1cc(CN(C(=S)NCC(=O)NC2CCCC2)C2CCCC2)cc(OC)c1OC,1.27%
5,CCc1nc(S)c(C#N)c(C(F)(F)F)c1C,74.2%
6,COc1ccc(C(=O)CCC(=O)NC2=NCCS2)cc1,-3.21%
7,CN1CSC2=C(C#N)C(c3ccccc3)CC(=O)N2C1 (centres unmarked),32.9%
8,CCc1nnc(NC(=O)CSc2nc(N)nc(SC)c2C#N)s1,-1.68%
9,O=c1c2c3c(sc2[nH]c(=S)n1Cc1ccccc1)CCC3,21%
10,COc1cc(C2C(C#N)=C(N)OC3=C2C(=O)CCC3)cc(OC)c1OC (centres unmarked),0.687%
11,c1ccc(CSc2nccn2Cc2ccccc2)cc1,-1.97%
12,CCN1CCN(C(=O)CS(=O)(=O)Cc2nc(-c3ccc(C)cc3)oc2C)CC1,-3.7%
13,Cc1ccc(S(=O)(=O)NC(CC(=O)O)c2cccs2)cc1 (centres unmarked),3.64%
14,CCSc1nc(=O)n(-c2ccccc2)c(C)c1C(C)=O,-5.51%
15,CCN(C(=O)c1ccco1)c1nc(-c2ccccc2)cs1,72.9%
16,CCc1c(C#N)c(N)nc(S)c1C#N,74.5%
17,Cc1ccc(NC(=O)CN2C(=O)S/C(=C\c3ccccc3C)C2=O)cc1,-5.4%
18,Cc1ccc(N2C(=O)C3C4c5ccccc5C(C(C)O)(c5ccccc54)C3C2=O)cc1 (centres unmarked),53.4%
19,O=C(c1ccco1)N1CCN(c2nc3ccccc3n3nnnc23)CC1,2.76%
20,CC12CC3CC(C)(C1)CC(OCCNC(=O)c1noc4c1COc1ccccc1-4)(C3)C2,49%
21,N#CC1=C2SCN(CCc3ccccc3)CN2C(=O)CC1c1ccc(F)cc1 (centres unmarked),51.6%
22,OCCN(Cc1ccccc1)CC1CC=CCC1 (centres unmarked),1.38%

row,Structure (SMILES),% Inhibition @ 10 uM
1,Cc1cc(/C=C2\C(=N)N3N=C(S(C)(=O)=O)SC3=NC2=O)c(C)n1-c1cccc(C(F)(F)F)c1,3.53%
2,CC1CCN(C(=O)CCN2C(=O)c3ccccc3C2=O)CC1,2.06%
3,COCCN1C(=O)c2ccccc2C(C(=O)Nc2ccc(Cl)cn2)C1c1cccs1 (centres unmarked),4.33%
4,COc1ccc(/C=C/C(=O)N2c3ccccc3C(C)(c3ccccc3)CC2(C)C)cc1 (centres unmarked),56.6%
5,CCOC(=O)c1cc(-c2ccccc2)n(CCC(=O)N2CCCC(C)C2)c1C (centres unmarked),1.2%
6,COc1ccccc1CNC(=O)[C@H](CCSC)N1Cc2ccccc2C1=O,2.93%
7,CCOc1cc(-c2c(C)c(C)nc(N)c2C#N)ccc1O,-1.79%
8,Cc1nc2c(c(C)c1CCC(=O)N1CCC(N3CCCCC3)CC1)c(=O)n(C)c(=O)n2C,-6.91%
9,CN1CCN(C(=O)c2ccc(-c3ccccc3)cc2)CC1,2.6%
10,CCCC1CCC(C2=N/C(=C\c3cc(OC)c(OC)cc3OC)C(=O)O2)CC1 (centres unmarked),-3.33%
11,O=C1NC(=S)NC(=O)C1=Cc1ccccc1OCCO,-6.17%
12,O=C(NC1CCCCC1)C1CC(c2ccccc2F)=NO1 (centres unmarked),7.39%
13,O=C(c1cccs1)c1conc1C(=O)c1ccc(Br)cc1,93.8%
14,N#Cc1c(S)nc2c(c1/C=C/c1ccccc1)CCC2,17.3%
15,COc1ccccc1NC(=O)c1cnc(Nc2nc3ccccc3o2)nc1C,-4.12%
16,COCCn1c(=N)c(C(=O)NCC2CCCO2)cc2c(=O)n3cc(C)ccc3nc21 (centres unmarked),94.3%
17,Cc1sc2ncn(CC(=O)NC3CCCC(C)C3C)c(=O)c2c1S(=O)(=O)N1CCC(C)CC1 (centres unmarked),-4.67%
18,CCOc1ccc(C2CC(=O)N3CN(CCc4ccccc4)CSC3=C2C#N)cc1 (centres unmarked),71.1%
19,O=C1/C(=C\c2cccnc2)CN(Cc2ccccc2)C/C1=C\c1cccnc1,0.287%
